ADAM17 inh – ADAM17 inhibitors, primary screen, biochemical, QFRET; Disintegrin and metalloproteinase domain-containing protein 17 (Homo sapiens), P78536; recombinant ADAM17, EDANS/DABCYL FRET peptide cleavage; inhibition, % at 6.95 µM; 0.83% of 370,000 active; AID 720648, 2013;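 active = inhibition above the mean of compounds lying between control limits plus 3 SD, set per campaign, cut at about 8.5% in these data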;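 note: 0% = DMSO-only wells as the low control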
PLCb3 inh – human PLC-beta3 inhibitors, primary screen, biochemical, fluorescence; 0.18% of 370,000 active; inhibition, % at 12.2 µM; Purified PLC-beta3, fluorogenic substrate; AID 720704, 2013; in the data active = inhibition above about 11%;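 note: 0% = median of compound wells on plate and 100% = full blocker control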
PLCg1 inh – PLC-gamma1 enzyme inhibitors, primary screen, biochemical, fluorescence, purified enzyme; 0.84% of 370,000 active; fluorogenic substrate; inhibition, % at 12.2 µM; AID 720700, 2013; 1-phosphatidylinositol 4,5-bisphosphate phosphodiesterase gamma-1 (Homo sapiens), P19174; in the data active = inhibition above about 9.5%
KLK7 zymogen act – proKLK7 zymogen activators, primary screen, biochemical, fluorescence intensity. 0.9% of 370,000 active. Kallikrein-7 (Homo sapiens), P49862. activation, % at 7 µM. purified proKLK7, EDANS-DABCYL substrate fluorescence; 100% is mature enzyme control, 0% vehicle;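 active = activation above the mean of all tested compounds plus 3 SD, computed per campaign excluding outliers beyond control limits, cut at about 13% in these data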
ADAM10 inh – human ADAM10 inhibitors, primary screen, biochemical, QFRET, HTS; recombinant ADAM10, EDANS/DABCYL FRET peptide cleavage, 3 h; 0.62% of 370,000 active; inhibition, % at 7 µM; Disintegrin and metalloproteinase domain-containing protein 10 (Homo sapiens), O14672;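 active = inhibition above a per-campaign cutoff equal to the mean of compounds falling between control-based bounds plus 3 SD, cut at about 20% in these data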;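 note: 0% = DMSO wells while the 100% control is not disclosed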
HGIII-sPLA2 inh – human group III sPLA2 inhibitors, primary screen, biochemical, QFRET, BODIPY PC-A2 liposome substrate. 0.56% of 370,000 active. inhibition, % at 12.2 µM. Group 3 secretory phospholipase A2 (Homo sapiens), Q9NZ20. QFRET BODIPY PC-A2 liposome hydrolysis, fluorescence;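 active = inhibition above mean plus 3 SD of compounds lying within the high and low control bounds, cut at about 19% in these data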;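 note: 0% = median of test compound wells and 100% = no enzyme DMSO wells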
Target sequence (Q9NZ20 whole entry, looked up): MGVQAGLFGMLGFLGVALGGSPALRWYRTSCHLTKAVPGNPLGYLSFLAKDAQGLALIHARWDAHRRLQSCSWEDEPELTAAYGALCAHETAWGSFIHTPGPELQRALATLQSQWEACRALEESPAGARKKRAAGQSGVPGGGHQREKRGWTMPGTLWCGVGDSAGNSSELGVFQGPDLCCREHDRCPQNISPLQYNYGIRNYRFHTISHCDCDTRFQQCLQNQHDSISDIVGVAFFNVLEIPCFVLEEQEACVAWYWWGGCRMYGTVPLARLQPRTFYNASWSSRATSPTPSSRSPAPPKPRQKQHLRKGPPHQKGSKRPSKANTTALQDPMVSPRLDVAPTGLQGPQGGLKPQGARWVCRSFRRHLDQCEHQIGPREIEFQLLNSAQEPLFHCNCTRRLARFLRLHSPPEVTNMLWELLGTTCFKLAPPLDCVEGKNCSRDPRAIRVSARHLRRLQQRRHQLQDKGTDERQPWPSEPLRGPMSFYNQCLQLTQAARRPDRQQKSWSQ
proKLK7 act conf – proKLK7 zymogen activators, confirmation, biochemical, fluorescence intensity, triplicate. AID 686949, 2013. shares compounds with KLK7 zymogen act. 68% of 3,200 active. activation, % at 7 µM. purified proKLK7, EDANS-DABCYL substrate fluorescence; scaled: vehicle 0, mature enzyme 100;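 active = activation, as change over the incubation, above the mean of all tested compounds plus 3 SD, cut at about 13% in these data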
EDANS-DABCYL int – EDANS-DABCYL substrate optical interference, artefact control for kallikrein-7 zymogen activator project, biochemical, fluorescence intensity, high throughput. shares compounds with KLK7 zymogen act. no enzyme, 4 h; solvent 0%, active enzyme control 100%. activation, % at 7 µM. 80% of 3,200 active. AID 686952, 2013;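 active = activation above the all-compound mean plus 3 SD, ignoring values outside control-based bounds, cut at about 4.8% in these data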;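 note: value is the 4 h activation minus the activation read at time zero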
K7 EDANS ctr – counter-screen for kallikrein-7 activators: EDANS-DABCYL interference, dose response; 20% of 250 active; EC50, µM; EDANS-DABCYL peptide fluorescence interference, no enzyme; AID 720493; shares compounds with KLK7 zymogen act;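 active = compounds that raise the fluorescence signal in this interference counterscreen, with EC50 at or below 10 µM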;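 note: intact quenched peptide substrate alone read at 355 nm excitation and 520 nm emission; signal is fluorescence gain from T0 to T4 after four hours at room temperature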
Active calls of the source: *; i = inactive; / = no result shown. The list is not random: actives were taken first. Their share in the collection is about 3.4%.

SMILES	ADAM17 inh	PLCb3 inh	PLCg1 inh	KLK7 zymogen act	ADAM10 inh	HGIII-sPLA2 inh	proKLK7 act conf	EDANS-DABCYL int	others
O=C(NCC1CCCO1)c1coc2nc3ccccc3nc12 (stereo not given)	i	-399.3	-333.8	79.8*	i	0.7	308.2*	292.6*
CCOc1ccc(-n2c(SCC(=O)Nc3ccc(S(=O)(=O)Nc4cc(C)nc(C)n4)cc3)nnc2-c2ccc(OC)cc2)cc1	2.5	-1.8	2.5	0.6	0.9	-30.2	/	/
CC1=CC(c2ccccc2)n2nc(N3C(=O)C4CC=CCC4C3=O)nc2N1 (stereo not given)	i	i	i	113.3*	i	-3.6	210.7*	191.0*
COc1ccc(/C=N/NC(=O)c2cccc([N+](=O)[O-])c2)cc1OS(=O)(=O)c1ccc(C)cc1	5.3	5.4	9.2	-0.1	-0.1	4.6	/	/
O=C(Nc1ccc2oc(=O)c(C(=O)O)cc2c1)Oc1ccccc1	-56.2	-341.8	-251.0	100.0*	-207.9	2.2	187.3*	181.5*
O=C(NCc1ccco1)c1cc2ccc(O)cc2oc1=O	i	i	i	48.5*	i	-3.1	57.8*	70.6*
CN(C)C(=O)COC(=O)c1cc(Cl)cc(Cl)c1N	i	i	i	25.3*	i	0.1	24.3*	30.9*
CCOC(=O)CSc1nc2c(sc3ccccc32)c(=O)n1CCCN1CCOCC1	-7.9	-1.5	0.9	0.4	-8.5	-2.9	/	/
COc1ccc2c(c1)c1ncn(CCCN3CCOCC3)c(=O)c1n2C	i	-392.4	-258.0	14.6*	i	6.0	10.9	20.2*
N#Cc1nc(-c2cccs2)oc1NCCCN1CCOCC1	i	i	i	41.8*	i	5.8	78.1*	78.1*
O=C(Nc1ccccc1Oc1ccccc1)NC1CCCCN(Cc2ccc(Cl)cc2)C1=O (stereo not given)	0.0	0.1	1.1	0.3	0.0	-0.9	/	/
COc1ccc(-c2cn3cccnc3n2)cc1NC(=O)C(C)Oc1ccccc1 (stereo not given)	-479.6	i	i	-30.3	i	4.7	/	/
Cc1c(Cl)cccc1N1C(=O)CC(N(O)c2ccccc2)C1=O (stereo not given)	-5.9	-4.9	-3.4	759.4*	-10.3	-3.3	676.4*	671.0*
Oc1ccccc1-c1nc2c3ccccc3c3ccccc3c2[nH]1	i	i	i	-27.1	i	-18.1	/	/
CCC[C@H]1[C@@H](OC(=O)N2CCOCC2)CC[C@@]23CCCN2C(=O)CCC[C@@H]13	-2.0	-3.8	6.3	/	-14.1	16.7	/	/
Cc1occc1C(=O)N/N=C/c1ccc(-c2ccccc2)cc1	-0.1	-10.2	-2.0	-0.5	7.9	4.0	/	/
Nc1c(C(=O)NCCc2ccccc2)sc2nc(N3CCOCC3)c3c(c12)CCCC3	-261.5	i	i	151.9*	i	-9.0	-18.8	-21.1
CC(=O)c1cc2cc(O)ccc2o1	i	i	i	83.0*	i	4.2	70.6*	64.0*
CC(C)N(C(=O)[C@H]1C[C@H](CC(=O)NCCN2CCOCC2)C(=O)N2CCc3c([nH]c4cc(-c5ccco5)ccc34)[C@]12C)C(C)C	-102.2	-341.4	-282.0	123.7*	-400.1	-15.1	120.0*	127.2*
O=C(NCc1ccccc1)C1CCN(c2nc(-c3ccc(Br)cc3)cs2)CC1	0.1	-17.7	-8.6	/	-7.3	-0.9	/	/
Cc1ccc(-n2nnnc2SCC(=O)Nc2ccccc2N2CCCCC2)cc1C	2.9	2.1	2.3	-0.1	4.3	-6.0	/	/
O=C(NCCCc1ccccc1)c1cccc([N+](=O)[O-])c1	-2.6	-0.5	0.2	0.1	-5.8	4.5	/	/
N#Cc1nc(/C=C/c2ccccc2)oc1NCCCN1CCOCC1	i	i	i	32.1*	i	-5.3	75.0*	70.8*
C=CCNC(=O)CN(C(=O)Cc1ccc(Cl)nc1)c1cccc(Br)c1	-1.6	-1.1	1.0	0.1	-2.7	-1.3	/	/
CCCCc1ccc(-c2noc(CCC(=O)NCC)n2)cc1	5.3	2.2	-0.6	/	10.6	-5.2	/	/
SMILES	ADAM17 inh	PLCb3 inh	PLCg1 inh	KLK7 zymogen act	ADAM10 inh	HGIII-sPLA2 inh	proKLK7 act conf	EDANS-DABCYL int	others
COc1cc(/C=C2\S/C(=N/S(=O)(=O)c3ccc(C)cc3)NC2=O)c([N+](=O)[O-])cc1OC	0.2	-127.4	-87.5	1.2	5.6	-50.8	/	/
C[C@@H]1ON(C)[C@H]2C[C@H]3c4[nH]c5ccccc5c4CCN3C(=O)[C@@H]12	-204.2	-309.9	-241.2	14.7*	i	-0.1	2.6	2.3
Cc1oc2cc(O)ccc2c(=O)c1Oc1ccccc1	i	i	i	54.1*	i	5.1	73.8*	75.3*
Cc1ccc(-n2c(SCC(=O)Nc3ccccc3-c3ccccc3)nnc2-c2ccccn2)cc1	2.8	2.2	-0.7	-0.2	-1.3	-4.1	/	/
O=C(O)c1ccc(N2N=C(c3ccccc3)CC2c2ccccc2)cc1 (stereo not given)	i	i	i	63.8*	i	-30.4	63.8*	75.2*
CNC(=O)c1[nH]cnc1C(=O)N[C@@H](Cc1ccccc1)C(=O)OC(C)(C)C	1.6	2.1	1.7	-0.1	6.1	-6.2	/	/
CCOC(=O)c1[nH]c2c(c1C)C(=O)CC(c1ccc(F)cc1)C2 (stereo not given)	0.3	2.0	3.4	1.1	-3.8	-1.6	/	/
COP(=O)(OC)c1nc(-c2cccc3ccccc23)oc1N1CCOCC1	i	i	i	77.4*	i	-8.9	63.0*	64.4*
O=C1C(NC(=O)N2c3ccccc3C=Cc3ccccc32)CCCCN1Cc1cccc(Cl)c1 (stereo not given)	5.8	-1.2	-4.5	-0.4	8.9	-11.9	/	/
Cc1cc(=O)[nH]c(N2CCN(c3ccc(Cl)cc3)CC2)n1	0.0	-1.5	7.2	-0.1	1.4	2.4	/	/
COCc1cc(N2CCNC[C@H]2C)ccc1N1CCS(=O)(=O)CC1	-2.6	-2.3	-3.5	0.2	-4.5	6.5	/	/
CN(C)/C=N/c1nc2nccc(-c3cccnc3)n2n1	-77.0	-384.3	-292.2	13.0*	-307.3	2.3	64.8*	61.9*

High-throughput results from PubChem.
